# High-throughput results as filed in PubChem BioAssay.
# PvdQ acylase: P. aeruginosa PvdQ acylase inhibitors, primary screen, biochemical, fluorescence, plate reader and imaging, single point | inhibition, % at 10 µM | PvdQ acylase [Pseudomonas aeruginosa LESB58] | purified PvdQ acylase | hit rate 0.063% among 340,000; in the data active = inhibition above about 30%, passing the limit was not always enough;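 also: 0% = vehicle neutral wells and 100% = reference inhibitor wells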
# PGC1a acetyl inh: inhibitors of PGC1a acetylation signal, primary screen, cell-based, U2OS, AlphaScreen, inhibitor mode | hit rate 0.17% among 350,000 | AlphaScreen anti-acetyl-lysine; with virally co-expressed GCN5 acetyltransferase | inhibition, % at 15.6 µM;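 active = every replicate shows inhibition of at least 40%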;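 also: 0% = neutral control wells and 100% = positive control wells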
# DENV2 CPE: inhibitors of DENV2 cytopathic effect, primary screen, cell-based, plate reader, single concentration; DENV2-infected cells, cytopathic effect rescue; CPE inhibition, % at 9.99 µM; hit rate 1.7% among 350,000; AID 651640, 2012; in the data active = CPE inhibition above about 20%, passing the limit was not always enough; tested in BHK-21 cells;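 also: 0% = median of neutral control wells and 100% = median of positive control wells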
# Statin myotox sup: suppressors of statin myotoxicity in C2C12 myotubes, primary screen, cell-based, single point, plate reader | C2C12 myotubes + simvastatin, ATP luminescence, 48 h; scaled: DMSO 0, geranylgeraniol control 100 | rescue of ATP level, % at 7.49 µM | hit rate 0.78% among 330,000;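 active = mean ATP rescue above about 67%, or every replicate alone reaching that limit, limit read from the data, passing the limit was not always enough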;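 also: myotubes were challenged with 10 µM simvastatin during compound exposure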
# miR-122 sensor: miR-122 Renilla sensor signal increase in Huh7, primary screen, miR-122 inhibitor project, cell-based, single point, plate reader; Huh7 miR-122 Renilla luciferase sensor, 48 h; neutral wells = 0, positive control = 100; activation (reporter increase), % at 12.5 µM; hit rate 0.3% among 340,000; AID 602342, 2012;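 active = mean replicate activation score at least 90 and every replicate individually at or above 90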;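 also: higher luciferase means less miR-122 activity so hits act as miR-122 inhibitors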
# * hit, by the source's call; ? = inconclusive; / = not tested or not shown; [ ] = another dose, or the depositor's remark. Most compounds without a hit are left out; they make up all but 2.2% or so of the library.
SMILES,PvdQ acylase,PGC1a acetyl inh,DENV2 CPE,Statin myotox sup,miR-122 sensor
C[C@@H]1CN([C@@H](C)CO)C(=O)c2cc(NC(=O)CCC(F)(F)F)ccc2O[C@@H](C)CCCCO[C@H]1CN(C)C(=O)Nc1cccc2ccccc12,/,-37.7,25.8*,/,61.0[16.7 µM]
Cc1cc(C)n(C(=O)c2cc3ccccc3c(=O)o2)n1,-14.5,-1.5,/,93.1*,3.1
CCn1c(SCC(N)=O)nc2sc3c(c2c1=O)CCCC3,-2.7,5.8,/,/,-1.9
O=C(CC1CC1)N[C@H]1C[C@@H]2O[C@@H](CO)CC[C@@H]2O[C@@H]1CCc1ccc(C#Cc2ccccc2)cc1,/,-15.0,21.3*,/,/
CCNC(=O)[C@H]1[C@H](CO)[C@H]2Cn3c(ccc(-c4cccc(OC)c4)c3=O)[C@H]2N1S(C)(=O)=O,/,/,27.9*,-21.7,/
C=CCN=C1SC(C)C(=O)N1S(=O)(=O)c1ccccc1 (centres undefined),-4.1,49.6,/,109.5*,-7.2
C[C@H](CO)N1C[C@H](C)[C@@H](CN(C)Cc2ccc(Cl)c(Cl)c2)Oc2c(NC(=O)c3nc4ccccc4s3)cccc2C1=O,/,-1.9,-10.3,/,10.9[16.7 µM]
CN1C(=O)c2cc(NC(=O)Cc3cccs3)ccc2OC[C@H]2O[C@@H](CC(=O)NCC3CC3)CC[C@H]21,/,9.9,5.3,2.6,2.2[16.7 µM]
COc1ccc(NC(=O)N(C)C[C@H]2Oc3ccc(NC(=O)NC4CCCCC4)cc3C(=O)N([C@@H](C)CO)C[C@@H]2C)cc1,/,-6.7,45.6*,35.9,-2.1[16.7 µM]
COc1ccc(CCNC(=O)CSC2=NS(=O)(=O)c3ccccc3N2)cc1OC,4.3,3.9,81.7*,3.6,-4.3
COc1ccc(CCC(C)NCc2ccc(F)cc2)cc1 (centres undefined),-6.4,/,32.6*,18.9,-6.5
CO[C@H]1CN(C)C(=O)c2ccc(NS(C)(=O)=O)cc2OC[C@@H](C)N(C(=O)C2CCCC2)C[C@H]1C,/,/,0.6,-3.9,5.7[16.7 µM]
COc1ccc(C)cc1S(=O)(=O)NCCC1=CCCCC1,-11.8,-23.4,/,-36.2,93.4*
Cc1ccc(S(=O)(=O)N(C)C[C@H]2OCCCC[C@@H](C)Oc3ccc(NC(=O)Nc4ccccc4)cc3C(=O)N([C@@H](C)CO)C[C@H]2C)cc1,/,-2.4,-4.0,/,4.1[16.7 µM]
COc1ccc(Nc2nnc(-c3ccc(C)cc3)c3ccccc23)cc1C(=O)N1CCCCC1,?,-3.0,0.1,-7.7,-16.7
C[C@@H]1CN([C@H](C)CO)C(=O)Cc2cc(NC(=O)Nc3ccc(C(F)(F)F)cc3)ccc2O[C@H]1CN(C)Cc1ccc(C(F)(F)F)cc1,/,-0.5,6.4,6.5,-3.1[16.7 µM]
CN1C(=O)c2cc(NC(=O)Cc3ccccc3)ccc2OC[C@@H]2O[C@@H](CC(=O)NCc3ccc(Cl)cc3)CC[C@@H]21,/,6.1,4.2,26.9,233.3*[16.7 µM]
O=C(N[C@H]1CC[C@@H](CCNC(=O)C2CCCCC2)O[C@@H]1CO)c1ccncc1,/,-1.3,23.6*,-7.5,/
COc1ccc(C)cc1S(=O)(=O)N1CCC(C(=O)NCCC2=CCCCC2)CC1,-8.8,-5.1,/,-16.2,8.5
O=C(CSc1nccc(=O)[nH]1)N1CCOCC1,-2.4,5.5,115.2*,-14.9,2.1
C=CC(=O)N1C/C(=C/c2ccccc2)C(=O)/C(=C\c2ccccc2)C1,3.7,72.8*,?,/,-20.0
Cn1cnc(S(=O)(=O)N2C[C@@H](O)COC[C@@H]3O[C@H](CC(=O)NCc4cccc(F)c4)CC[C@H]32)c1,/,6.9,1.1,9.3,2.9[16.7 µM]
O=C(Nc1ccc(CN2CCOCC2)cc1)c1ccc(F)cc1,-15.4,53.9*,-1.9,2.6,1.9
